# Experimental data: PubChem BioAssay (EPA / NIEHS)
# Several values for one entry are separate records, joined by “and”; a condition that tells them apart may be missing. Identical values can stand only once. Records with an inconclusive call do not appear. Some compounds were tested as several samples or in several runs, with calls that do not always agree. Activity calls are given as the source filed them. How the source made its calls: active means hit-call score of the fitted dose curve at least 0.9, where 1 is the maximum; inconclusive means response in the unintended direction; inactive means score below 0.9.
# Columns and labels:
# [1] = molecular target: human Peroxisome Proliferator-activated Receptor alpha (PPARa), PPARA (gene 5465) (UniProt Q07869); assay: NVS_NR_hPPARa: NovaScreen (NVS) Nuclear Receptor Binding Assay for human Peroxisome Proliferator-activated Receptor alpha (PPARa) (AID 2283359);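 further: activity means loss of TR-FRET signal versus DMSO baseline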
# Method in brief: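 One-hour incubation, cell-free extracted protein, TR-FRET binding readout; signal loss vs DMSO scored. Screen: 25 uM duplicates, confirmatory dose series for actives.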
# [2] = molecular target: PGR (gene 5241) (UniProt P06401); assay: NVS_NR_hPR: NovaScreen (NVS) Nuclear Receptor Binding Assay for human Progestron Receptor (PR) (AID 2283360);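 further: active means loss of bound radioligand signal versus DMSO baseline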
# Method in brief: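 Cell-free radioligand binding using receptor protein extracted from T47D cells, read by scintillation counting 18 hours after dosing. Loss of signal relative to DMSO baseline indicates displacement; primary screen single concentration 25 uM in duplicate, actives followed in concentration series.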
# [3] = molecular target: Glucocorticoid receptor (Homo sapiens) (UniProt P04150); assay: NVS_NR_hGR: NovaScreen (NVS) Nuclear Receptor Binding Assay for human Glucocorticoid Receptor (GR) (AID 2283363);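 on AC50: activity is loss of specific radioligand binding signal relative to DMSO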
# Method in brief: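 Single-readout cell-free binding: radioligand plus extracted receptor, 16-hour dosing, filter radiodetection; 25 uM duplicate primary, concentration series secondary.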
# [4] = molecular target: Nuclear receptor subfamily 1 group I member 2 (Homo sapiens) (UniProt O75469); assay: NVS_NR_hPXR: NovaScreen (NVS) Nuclear Receptor Binding Assay for human Pregnane X Receptor (PXR) (AID 2283365);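 further: a drop in FRET signal versus DMSO baseline means the compound binds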
# Method in brief: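 Human PXR binding measured by TR-FRET in a cell-free format, 2 h exposure. Single-concentration duplicates at 25 uM preceded concentration-response retests of actives; endpoint fitted positively relative to DMSO, loss of signal indicating binding.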
# [5] = molecular target: human Serotonin Transporter (SERT), SLC6A4 (gene 6532) (UniProt P31645); assay: NVS_TR_hSERT: NovaScreen (NVS) Transporter Assay for human Serotonin Transporter (SERT) (AID 2283372)
# Method in brief: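 Human platelet membrane preparation; displacement of radioligand from serotonin transporter measured after 1 h by filtration and scintillation counting. Single 25 uM duplicate screen, then concentration series for actives, with DMSO as negative baseline.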
# [6] = molecular target: human Adenosine Transporter (Adot), SLC29A1 (gene 2030) (UniProt Q99808); assay: NVS_TR_hAdoT: NovaScreen (NVS) Transporter Assay for human Adenosine Transporter (Adot) (AID 2283368)
# Method in brief: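 Binding displacement on U937 extracted protein, read 1 h post-dose by filtration and scintillation counting. Primary duplicate test at 25 uM, then singleton concentration series with 50 uM top; DMSO baseline.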
# [7] = molecular target: rat Androgen Receptor (AR), Ar (gene 24208) (UniProt P15207); assay: NVS_NR_rAR: NovaScreen (NVS) Nuclear Receptor Binding Assay for rat Androgen Receptor (AR) (AID 2283366)
# Method in brief: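 Actives from a duplicate single-concentration (25 uM) primary run went on to concentration series. Displacement of radioligand was counted by filtration and scintillation, 18 h post-dose, using prostate extracts from testosterone-pretreated rats, with DMSO as baseline.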
# [8] = molecular target: human Thyroid Receptor Alpha (TRa), THRA (gene 7067) (UniProt P10827); assay: NVS_NR_hTRa_Antagonist: NovaScreen (NVS) Nuclear Receptor Binding Assay for human Thyroid Receptor Alpha Antagonism (TRa) (AID 2283362);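 further: activity is loss of signal relative to DMSO baseline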
# Method in brief: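 Actives from a duplicate 25 uM single-point screen were retested in concentration series. The cell-free antagonist-format binding assay was read by AlphaLISA chemiluminescence at 1 h, scored as signal loss relative to DMSO.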
# [9] = molecular target: Retinoic acid receptor alpha (Homo sapiens) (UniProt P10276); assay: NVS_NR_hRARa_Agonist: NovaScreen (NVS) Nuclear Receptor Binding Assay for human Retinoic Acid Alpha Receptor Agonism (RAR) (AID 2283361)
# Method in brief: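 Compounds screened at 25 uM, duplicate, then in concentration series if active. Detection: TR-FRET gain of signal versus DMSO after 2 h with cell-free extracted RARα.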
# [10] = molecular target: guinea pig Sigma Receptor, Non-selective Binding, SIGMAR1 (gene 100135589) (UniProt Q60492); assay: NVS_OR_gSIGMA_NonSelective: NovaScreen (NVS) Nuclear Receptor Binding Assay for guinea pig Sigma Receptor, Non-selective Binding (AID 2283367)
# Method in brief: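 Test chemicals were screened in duplicate at 25 uM, then in concentration series if active, against radioligand binding to guinea pig brain membranes; filtration and scintillation counting at 1 h measured remaining bound ligand.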
# Chain of Glucocorticoid receptor (Homo sapiens) (P04150 whole entry, looked up): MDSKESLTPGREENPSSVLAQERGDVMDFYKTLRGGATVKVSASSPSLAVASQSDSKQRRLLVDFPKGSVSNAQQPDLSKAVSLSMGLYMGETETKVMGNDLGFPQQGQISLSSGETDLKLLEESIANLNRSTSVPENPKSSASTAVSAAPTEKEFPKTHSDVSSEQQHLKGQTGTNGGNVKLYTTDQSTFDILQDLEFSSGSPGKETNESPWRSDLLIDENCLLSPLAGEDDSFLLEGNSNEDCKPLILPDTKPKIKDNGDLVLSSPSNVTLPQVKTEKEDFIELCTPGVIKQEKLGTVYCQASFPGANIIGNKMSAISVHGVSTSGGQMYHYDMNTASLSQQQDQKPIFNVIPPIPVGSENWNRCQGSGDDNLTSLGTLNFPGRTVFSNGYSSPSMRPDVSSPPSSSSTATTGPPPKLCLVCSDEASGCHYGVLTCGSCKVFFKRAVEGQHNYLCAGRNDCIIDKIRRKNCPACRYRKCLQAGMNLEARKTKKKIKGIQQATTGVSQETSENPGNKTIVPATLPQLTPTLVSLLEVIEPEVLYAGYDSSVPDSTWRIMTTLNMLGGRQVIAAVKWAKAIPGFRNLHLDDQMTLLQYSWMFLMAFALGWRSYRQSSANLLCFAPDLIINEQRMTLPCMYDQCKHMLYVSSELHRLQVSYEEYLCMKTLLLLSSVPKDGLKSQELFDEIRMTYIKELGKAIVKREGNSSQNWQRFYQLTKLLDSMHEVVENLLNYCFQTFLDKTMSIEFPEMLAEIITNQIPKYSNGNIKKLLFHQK
# Chain of human Peroxisome Proliferator-activated Receptor alpha (PPARa), PPARA (gene 5465) (Q07869 whole entry, looked up): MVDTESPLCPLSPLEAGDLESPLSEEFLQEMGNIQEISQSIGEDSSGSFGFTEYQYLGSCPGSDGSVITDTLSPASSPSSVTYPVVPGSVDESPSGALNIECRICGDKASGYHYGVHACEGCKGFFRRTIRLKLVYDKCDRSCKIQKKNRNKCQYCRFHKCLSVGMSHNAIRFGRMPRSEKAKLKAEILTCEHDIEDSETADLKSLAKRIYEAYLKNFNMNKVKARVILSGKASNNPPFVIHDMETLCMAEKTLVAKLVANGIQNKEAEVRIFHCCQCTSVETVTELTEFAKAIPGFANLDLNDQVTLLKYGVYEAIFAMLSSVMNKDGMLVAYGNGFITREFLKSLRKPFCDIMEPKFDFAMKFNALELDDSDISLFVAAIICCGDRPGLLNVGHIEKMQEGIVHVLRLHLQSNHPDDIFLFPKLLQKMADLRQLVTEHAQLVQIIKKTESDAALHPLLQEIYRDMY
# Chain of Nuclear receptor subfamily 1 group I member 2 (Homo sapiens) (O75469 whole entry, looked up): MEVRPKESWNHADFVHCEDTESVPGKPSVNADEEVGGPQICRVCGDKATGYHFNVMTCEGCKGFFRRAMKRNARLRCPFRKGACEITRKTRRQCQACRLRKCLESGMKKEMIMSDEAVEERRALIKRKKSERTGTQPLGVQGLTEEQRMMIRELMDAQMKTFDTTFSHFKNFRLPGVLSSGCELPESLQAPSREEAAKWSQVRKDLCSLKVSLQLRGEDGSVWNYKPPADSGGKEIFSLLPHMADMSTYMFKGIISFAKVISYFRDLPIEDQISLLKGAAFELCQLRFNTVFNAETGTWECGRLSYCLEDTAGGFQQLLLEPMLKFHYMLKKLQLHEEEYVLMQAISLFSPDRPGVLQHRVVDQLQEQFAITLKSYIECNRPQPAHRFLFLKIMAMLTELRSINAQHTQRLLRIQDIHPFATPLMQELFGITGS
# Chain of PGR (gene 5241) (P06401 whole entry, looked up): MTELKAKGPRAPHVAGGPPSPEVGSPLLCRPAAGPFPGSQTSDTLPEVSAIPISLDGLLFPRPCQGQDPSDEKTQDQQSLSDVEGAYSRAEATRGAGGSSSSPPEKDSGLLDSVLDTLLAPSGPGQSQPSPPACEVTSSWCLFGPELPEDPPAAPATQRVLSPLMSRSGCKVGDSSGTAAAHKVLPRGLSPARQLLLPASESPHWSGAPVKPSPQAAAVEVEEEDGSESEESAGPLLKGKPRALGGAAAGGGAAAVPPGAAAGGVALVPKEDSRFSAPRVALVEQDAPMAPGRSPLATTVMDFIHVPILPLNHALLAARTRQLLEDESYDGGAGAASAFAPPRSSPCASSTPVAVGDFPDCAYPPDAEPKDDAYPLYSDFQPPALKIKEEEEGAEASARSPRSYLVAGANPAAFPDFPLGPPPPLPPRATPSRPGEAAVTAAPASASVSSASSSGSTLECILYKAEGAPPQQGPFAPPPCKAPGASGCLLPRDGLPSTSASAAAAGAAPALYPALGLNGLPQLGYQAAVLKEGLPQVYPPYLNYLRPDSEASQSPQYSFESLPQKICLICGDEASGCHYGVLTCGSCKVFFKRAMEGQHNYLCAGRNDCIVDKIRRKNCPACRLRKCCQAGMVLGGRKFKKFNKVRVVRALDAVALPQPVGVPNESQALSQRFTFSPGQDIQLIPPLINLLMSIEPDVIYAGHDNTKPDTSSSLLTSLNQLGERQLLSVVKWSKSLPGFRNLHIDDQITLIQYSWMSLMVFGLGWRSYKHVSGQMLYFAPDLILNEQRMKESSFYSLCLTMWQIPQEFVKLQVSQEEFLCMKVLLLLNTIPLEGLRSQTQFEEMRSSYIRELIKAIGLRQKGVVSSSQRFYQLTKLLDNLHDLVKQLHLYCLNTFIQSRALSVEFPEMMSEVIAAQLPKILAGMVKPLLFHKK
# Chain of human Thyroid Receptor Alpha (TRa), THRA (gene 7067) (P10827 whole entry, looked up): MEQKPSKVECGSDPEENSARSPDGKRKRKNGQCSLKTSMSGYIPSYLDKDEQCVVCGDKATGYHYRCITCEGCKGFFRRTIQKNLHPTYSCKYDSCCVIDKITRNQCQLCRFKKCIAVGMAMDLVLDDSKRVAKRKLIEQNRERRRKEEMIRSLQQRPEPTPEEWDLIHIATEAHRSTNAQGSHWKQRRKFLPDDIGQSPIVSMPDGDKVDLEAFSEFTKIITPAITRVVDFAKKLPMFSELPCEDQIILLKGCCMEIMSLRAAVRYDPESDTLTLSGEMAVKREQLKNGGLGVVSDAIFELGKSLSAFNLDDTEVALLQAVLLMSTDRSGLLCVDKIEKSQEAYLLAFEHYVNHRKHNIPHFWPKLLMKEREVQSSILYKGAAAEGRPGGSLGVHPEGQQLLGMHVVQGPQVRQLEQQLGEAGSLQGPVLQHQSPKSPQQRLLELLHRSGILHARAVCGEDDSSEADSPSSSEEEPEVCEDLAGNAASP
# Chain of Retinoic acid receptor alpha (Homo sapiens) (P10276 whole entry, looked up): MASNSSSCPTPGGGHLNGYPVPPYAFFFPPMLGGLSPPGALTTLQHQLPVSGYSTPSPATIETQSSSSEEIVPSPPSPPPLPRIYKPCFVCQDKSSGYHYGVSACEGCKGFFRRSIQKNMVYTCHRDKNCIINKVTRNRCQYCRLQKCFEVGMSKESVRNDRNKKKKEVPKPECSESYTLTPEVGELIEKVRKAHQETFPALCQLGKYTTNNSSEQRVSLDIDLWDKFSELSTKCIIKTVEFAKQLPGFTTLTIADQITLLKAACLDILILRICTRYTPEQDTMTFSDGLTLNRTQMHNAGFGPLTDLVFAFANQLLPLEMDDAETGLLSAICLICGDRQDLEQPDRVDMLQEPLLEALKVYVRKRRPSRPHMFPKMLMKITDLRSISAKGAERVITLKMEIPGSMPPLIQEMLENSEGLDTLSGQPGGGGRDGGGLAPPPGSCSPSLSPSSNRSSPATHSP
# Chain of guinea pig Sigma Receptor, Non-selective Binding, SIGMAR1 (gene 100135589) (Q60492 whole entry, looked up): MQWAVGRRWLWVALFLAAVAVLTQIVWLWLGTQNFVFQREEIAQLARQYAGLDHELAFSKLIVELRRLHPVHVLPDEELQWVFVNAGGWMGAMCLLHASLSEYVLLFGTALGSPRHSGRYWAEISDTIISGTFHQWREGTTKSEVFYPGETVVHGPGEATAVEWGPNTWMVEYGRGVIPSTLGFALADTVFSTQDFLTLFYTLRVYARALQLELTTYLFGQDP
# Chain of human Serotonin Transporter (SERT), SLC6A4 (gene 6532) (P31645 whole entry, looked up): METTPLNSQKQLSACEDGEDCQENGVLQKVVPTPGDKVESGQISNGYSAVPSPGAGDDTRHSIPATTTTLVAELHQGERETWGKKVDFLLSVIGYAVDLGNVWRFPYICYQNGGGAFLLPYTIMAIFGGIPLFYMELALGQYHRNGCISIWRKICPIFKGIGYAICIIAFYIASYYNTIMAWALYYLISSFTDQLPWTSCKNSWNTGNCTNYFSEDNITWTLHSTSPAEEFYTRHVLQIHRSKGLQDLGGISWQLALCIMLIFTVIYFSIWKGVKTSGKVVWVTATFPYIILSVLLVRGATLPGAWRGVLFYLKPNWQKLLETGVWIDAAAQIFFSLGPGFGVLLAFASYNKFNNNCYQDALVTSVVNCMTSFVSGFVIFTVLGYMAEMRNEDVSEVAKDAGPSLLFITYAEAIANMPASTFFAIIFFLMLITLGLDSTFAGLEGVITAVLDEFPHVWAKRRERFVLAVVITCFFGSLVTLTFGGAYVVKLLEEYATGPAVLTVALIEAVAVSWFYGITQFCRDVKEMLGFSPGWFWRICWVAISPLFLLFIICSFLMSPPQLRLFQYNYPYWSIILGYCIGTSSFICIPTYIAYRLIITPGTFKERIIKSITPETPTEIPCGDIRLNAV
# Chain of human Adenosine Transporter (Adot), SLC29A1 (gene 2030) (Q99808 whole entry, looked up): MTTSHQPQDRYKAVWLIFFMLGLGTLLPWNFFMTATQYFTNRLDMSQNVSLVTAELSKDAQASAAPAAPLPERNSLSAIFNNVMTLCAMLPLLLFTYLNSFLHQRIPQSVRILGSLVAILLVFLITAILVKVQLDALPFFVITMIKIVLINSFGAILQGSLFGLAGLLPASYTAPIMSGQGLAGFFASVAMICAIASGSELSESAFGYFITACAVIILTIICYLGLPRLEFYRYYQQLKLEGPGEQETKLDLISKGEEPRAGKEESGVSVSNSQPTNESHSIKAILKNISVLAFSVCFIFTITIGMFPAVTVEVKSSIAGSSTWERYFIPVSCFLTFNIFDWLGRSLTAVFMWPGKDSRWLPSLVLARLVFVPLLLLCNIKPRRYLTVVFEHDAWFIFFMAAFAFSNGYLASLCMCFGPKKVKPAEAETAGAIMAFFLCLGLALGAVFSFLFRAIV
compound,measurement,setting,value
O=C(O)Cc1cc(I)c(Oc2ccc(O)c(I)c2)c(I)c1,AC50,[1],46.3 µM (active)
same,AC50,[2],6.44 µM (active)
same,AC50,[3],561 nM (active) [middle of 4 runs]
same,outcome,[4],inactive
CN(C[C@@H](CC[N+]12CCC(C3CCCCC3)(CC1)CC2)c1ccc(Cl)c(Cl)c1)C(=O)c1cc(C(F)(F)F)cc(C(F)(F)F)c1,outcome,[2],inactive
same,AC50,[3],6.49 µM (active)
same,AC50,[4],25 µM (active)
same,AC50,[5],17.5 µM (active)
COCC(C)OCC(C)OCC(C)O (stereo unspecified),outcome,[2],inactive
CCCCCCCCOc1ccc(C(=O)c2ccccc2)c(O)c1,outcome,[1],inactive
O=C(O)c1ccccc1C(=O)OCc1ccccc1,outcome,[1],inactive
CC(C)(c1cc(Br)c(O)c(Br)c1)c1cc(Br)c(O)c(Br)c1,AC50,[1],8.19 µM (active)
same,AC50,[2],23.9 µM (active)
same,AC50,[3],4.97 µM (active)
CCCC(=O)OCCC(C)C,AC50,[2],17.2 µM (active)
CC(C)(C)c1cc(/C=C2\SC(N)=NC2=O)cc(C(C)(C)C)c1O,outcome,[2],inactive
CCCCCCCCOC(=O)c1cc(O)c(O)c(O)c1,AC50,[1],19 µM (active)
same,AC50,[3],1.14 µM (active)
same,AC50,[6],22.2 µM (active)
CC1=CC(=O)/C(=C(/C)O)C(=O)O1,outcome,[2],inactive
C[C@]12CC[C@@H]3c4ccc(O)cc4CC[C@H]3[C@@H]1CCC2=O,outcome,[1],inactive
same,AC50,[2],0.159 µM (active)
same,outcome,[7],inactive
CCCCCCCCCC(=O)O,outcome,[1],inactive
O=CCCCC=O,outcome,[1],inactive
same,outcome,[4],inactive
C[C@]12CC[C@@H]3c4ccc(O)cc4CC[C@H]3[C@@H]1CC[C@H]2O,outcome,[1],inactive
same,AC50,[3],374 nM (active) and 448 nM (active) and 261 nM (active)
same,outcome,[3],inactive
same,outcome,[4],inactive
CCCCCCCCCCCO,outcome,[1],inactive
same,AC50,[8],28.4 µM (active)
Cc1ncc(CO)c(CO)c1O,AC50,[2],16.9 µM (active)
CCCCCCCCCCCCO,outcome,[2],inactive
CC[C@@H]1C[C@H](N(Cc2cc(C(F)(F)F)cc(C(F)(F)F)c2)C(C)=O)c2cc(C(F)(F)F)ccc2N1C(=O)OC(C)C,outcome,[2],inactive
same,outcome,[9],inactive
same,outcome,[3],inactive
OC12N=C(c3ccccc3)SC1Cc1cc(Cl)ccc12 (stereo unspecified),outcome,[1],inactive
CN(C)c1ccc(C(=C2C=CC(=[N+](C)C)C=C2)c2ccc(N(C)C)cc2)cc1,AC50,[1],14.7 µM (active)
same,AC50,[3],1.87 µM (active)
same,AC50,[4],6.47 µM (active)
same,AC50,[7],6.51 µM (active)
same,AC50,[10],14.8 µM (active)
same,AC50,[6],7.35 µM (active)
Cc1c2ccccc2c(C)c2c1ccc1ccccc12,outcome,[1],inactive
same,AC50,[2],15.6 µM (active)
same,AC50,[3],15.3 µM (active)
Cc1cc(F)ccc1-c1cc(N2CC[C@@H](O)[C@H]2CO)ncc1N(C)C(=O)C(C)(C)c1cc(C(F)(F)F)cc(C(F)(F)F)c1,AC50,[2],0.401 µM (active)
same,AC50,[3],4.3 µM (active)
same,outcome,[7],inactive
Clc1cc(Cl)c2c(c1)N=C1CCCCCN1C2,outcome,[1],inactive
same,outcome,[2],inactive
same,AC50,[10],0.542 µM (active)
CC(C)(O)c1ccc(CNC(=O)c2cccnc2Oc2ccc3nonc3c2)cc1,outcome,[2],inactive
same,outcome,[3],inactive
CC/C(=C(/CC)c1ccc(O)cc1)c1ccc(O)cc1,outcome,[1],inactive
same,outcome,[2],inactive
same,AC50,[3],177 nM (active) and 162 nM (active) and 1.27 µM (active)
same,AC50,[6],17.6 µM (active)
CCCCOC(=O)c1ccc(O)cc1,outcome,[1],inactive
same,outcome,[2],inactive
same,outcome,[3],inactive
same,outcome,[4],inactive
same,outcome,[7],inactive
same,AC50,[10],4.2 µM (active)
NCc1cccc(C2CCN(C(=O)c3ccc(C#Cc4ccccc4F)o3)CC2)c1,AC50,[1],40.8 µM (active)
same,outcome,[2],inactive
same,AC50,[3],7.56 µM (active)
same,AC50,[4],7.85 µM (active)
same,AC50,[7],15.4 µM (active)
same,AC50,[10],13.2 µM (active)
same,AC50,[6],25 µM (active)
same,outcome,[5],inactive
CN1C(=O)CC[C@H]1c1cccnc1,outcome,[2],inactive
Cc1occc1C(=O)Nc1ccc(C(=O)N2CCC(F)(F)/C(=C\C(=O)N3CCC(N4CCCCC4)CC3)c3ccccc32)cc1,AC50,[10],2.93 µM (active)
same,AC50,[6],8.75 µM (active)
CCO[Si](CCCNC(N)=O)(OCC)OCC,outcome,[9],inactive
COc1ccc2cc(S(=O)(=O)N[C@H](CC(=O)N[C@H](Cc3ccc(CN4[C@H](C)CCC[C@@H]4C)cc3)C(=O)N(C)C(C)C)c3ccc4c(c3)OCO4)ccc2c1,outcome,[3],inactive
same,AC50,[10],1.74 µM (active)
same,AC50,[6],9.24 µM (active)
same,outcome,[5],inactive
O=c1c(-c2ccc(O)cc2)coc2cc(O)cc(O)c12,outcome,[9],inactive
same,outcome,[4],inactive
same,outcome,[7],inactive
O=c1[nH]sc2ccccc12,AC50,[6],17.2 µM (active)
O=C1CCC(C2CCCCC2)CC1,outcome,[8],inactive
same,outcome,[4],inactive
same,AC50,[10],25 µM (active)
CCN(Cc1cccnc1)C(=O)c1cccc(Cl)c1[C@]1(C)C(=O)N(Cc2ccc(OC)cc2OC)c2ccc(Cl)cc21,AC50,[2],9.73 µM (active)
same,AC50,[3],4.93 µM (active)
same,AC50,[6],1.55 µM (active)
